Outcome and AC50 data for 16 compounds are collected here from PubChem BioAssay (EPA / NIEHS).

Inconclusive results are not listed. Active and inactive are the calls of the source. Rule for the calls, unless noted: active = hit-call score of the fitted dose curve at least 0.9, where 1 is the maximum; inactive = score below 0.9.

Read-out in test [1]: E-selectin (Homo sapiens) (UniProt P16581)
As to the kind of experiment: BSK_SAg_Eselectin: BioMAP Diversity Plus: SAg Assay for Eselectin Biomarker Activity (AID 2283091). As to conditions: primary human HUVEC with PBMC; actives raise or lower the signal. In a few lines:
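Endpoint values derive from bidirectional fitting relative to DMSO, using ELISA-measured E-selectin in a human vascular co-culture (umbilical vein endothelium plus PBMC) sampled 24 h after dosing.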

Read-out in test [2]: Monokine induced gamma interferon (MIG), CXCL9 (gene 4283)
Nature of the test: BSK_SAg_MIG: BioMAP Diversity Plus: SAg Assay for Monokine induced gamma interferon (MIG) Biomarker Activity (AID 2283092). As to conditions: primary human HUVEC with PBMC; actives raise or lower the signal. Put shortly:
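ELISA readout of MIG/CXCL9; primary human umbilical vein endothelial cells co-cultured with peripheral blood mononuclear cells; 24 h post-dose; gain/loss fit vs DMSO baseline.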

A short description of test [3]: BSK_SAg_PBMCCytotoxicity: PBMC Cytotoxicity Assessment in the BioMAP Diversity Plus: SAg Assay (AID 2283093).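 For AC50: PBMC superantigen activated with SEB plus TSST-1 one hour after compound addition.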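 Note: PBMC viability measured as Alamar Blue reduction fluorescence at 546/580 nm; fitted both ways against DMSO so a hit may be loss or gain of signal.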 Particulars: primary human HUVEC with PBMC. Put shortly: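 Compound added to 75,000 PBMC/well for 1 h; SEB and TSST-1 then added at 20 ng/mL final each; 90 h incubation; Alamar Blue 6 h; read 546/580 nm ex/em. Activity fitted bidirectionally relative to DMSO baseline.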

Read-out in test [4]: Interleukin-8 (IL8), CXCL8 (gene 3576)
As to the kind of experiment: BSK_SAg_IL8: BioMAP Diversity Plus: SAg Assay for Interleukin-8 (IL8) Biomarker Activity (AID 2283094). Particulars: primary human HUVEC with PBMC; actives raise or lower the signal. In a few lines:
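Human umbilical vein endothelial cells co-cultured with peripheral blood mononuclear cells; IL-8 measured by ELISA 24 h after chemical dosing. Bidirectional concentration-response fitting used DMSO as negative control and activity baseline.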

The nature of test [5]: BSK_SAg_Proliferation: Cell Proliferation Assessment in the BioMAP Diversity Plus: SAg Assay (AID 2283095).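 Note: relative cell number as total protein by SRB absorbance in sub-confluent culture.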 As to conditions: primary human HUVEC with PBMC. In a few lines:
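Human umbilical vein endothelial cells co-cultured with peripheral blood mononuclear cells; total protein measured by sulforhodamine B staining (0.1% SRB after 10% TCA fixation), absorbance at 560 nm, at 96 h. Bidirectional fit against DMSO baseline.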

A short description of test [6]: BSK_SAg_SRB: Viability Assessment in the BioMAP Diversity Plus: SAg Assay (AID 2283096).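 Note: cells read one day after compound addition; hits may be either gain or loss of signal compared with DMSO.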 As to conditions: primary human HUVEC with PBMC. In a few lines:
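Total protein by sulforhodamine B staining, 24 h after dosing, in HUVEC–PBMC co-culture; DMSO-referenced bidirectional fitting.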

Read-out in test [7]: Monocyte Chemoattractant Protein-1 (MCP1), CCL2 (gene 6347)
Nature of the test: BSK_SAg_MCP1: BioMAP Diversity Plus: SAg Assay for Monocyte Chemoattractant Protein-1 (MCP1) Biomarker Activity (AID 2283090). As to conditions: primary human HUVEC with PBMC; actives raise or lower the signal. In a few lines: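 MCP-1 levels in the endothelial–PBMC SAg co-culture were quantified by ELISA at 24 h post-dosing; both increases and decreases versus DMSO scored. Cytotoxicity monitored by SRB total protein in parallel cultures.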

The target of test [8] is human CYP19A1, CYP19A1 (gene 1588) (UniProt P11511). As to the kind of experiment: NVS_ADME_hCYP19A1: NovaScreen (NVS) CYP450-related Enzyme Activity (ADME) Assay for human CYP19A1 (AID 2283098; active = hit-call score of the fitted dose curve at least 0.9, where 1 is the maximum). In a few lines:
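Biochem, cell-free; recombinant enzyme + specific substrate; fluorescence intensity at 0.5 h post-dose; 10 uM duplicate primary, conc. series for actives; acetonitrile = negative control/baseline; positive and negative controls on every plate.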

Test [9] concerns the target human CYP2A6, CYP2A6 (gene 1548) (UniProt P11509). Nature of the test: NVS_ADME_hCYP2A6: NovaScreen (NVS) CYP450-related Enzyme Activity (ADME) Assay for human CYP2A6 (AID 2283099; active = hit-call score of the fitted dose curve at least 0.9, where 1 is the maximum). As to the method:
NVS_ADME_hCYP2A6 is a biochemical, single-readout assay that uses extracted gene-proteins from insect cells in a cell-free assay. Measurements were taken 0.5 hour after chemical dosing in a 96-well plate.NVS_ADME_hCYP2A6 is one of one assay component(s) measured or calculated from the NVS_ADME_hCYP2A6 assay. It is designed to make measurements of enzyme activity, a form of enzyme reporter, as detected with fluorescence intensity signals by Fluorescence technology.Data from the assay component NVS_ADME_hCYP2A6 was analyzed into 1 assay endpoint. This assay endpoint, NVS_ADME_hCYP2A6, was analyzed in the positive analysis fitting direction relative to Acetonitrile as the negative control and baseline of activity. Using a type of enzyme reporter, loss-of-signal activity can be used to understand changes in the enzymatic activity as they relate to the gene CYP2A6. Furthermore, this assay endpoint can be referred to as a primary readout, because this assay has produced multiple assay endpoints where this one serves a enzymatic activity function. To generalize the intended target to other relatable targets, this assay endpoint is annotated to the cyp intended target family, where the subfamily is xenobiotic metabolism.
Binding assays used specific radioligands (tritiated, iodinated) with non-radioactive competitive displacement ligands in agonist or antagonist protocols (as indicated) and various reference compounds and inhibitors to titrate specific binding to receptors and transporters. Most enzyme assays (CYPs, kinases, phosphatases, proteases, HDACs) used recombinant protein and specific substrates (fluorescence mostly, some colorimetric and radioactive) and inhibitors, followed by a biochemical separation of substrate and product. All assays for the biochemical HTS were initially run in duplicate at a single concentration (10 uM for CYP450 assays and 25 uM for all others). Assay-chemical combinations meeting a pre-defined threshold (e.g., 30% inhibition and other criteria defined below) were then run in singleton concentration-response format with maximum concentration of 20 uM for CYPs and 50 uM for all others. Each assay was run with positive and negative controls, and concurrent controls on every plate. The follow-up (secondary) screen tested active chemical-pairs in concentration series, as well as a few additional assays not tested in the primary screen, some selected negative inactives, and several cases re-run in the concentration series for confirmatory purposes.

Test [10] concerns the target human CYP1A1, CYP1A1 (gene 1543) (UniProt P04798). Nature of the test: NVS_ADME_hCYP1A1: NovaScreen (NVS) CYP450-related Enzyme Activity (ADME) Assay for human CYP1A1 (AID 2283100; active = hit-call score of the fitted dose curve at least 0.9, where 1 is the maximum). In a few lines:
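Inhibition of recombinant CYP1A1 turnover was assessed fluorometrically in a biochemical format 1 h after compound exposure. Testing began at 10 uM in duplicate and progressed to concentration series reaching 20 uM, with on-plate positive and negative controls.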

Chain of human CYP19A1, CYP19A1 (gene 1588) (P11511 whole entry, looked up): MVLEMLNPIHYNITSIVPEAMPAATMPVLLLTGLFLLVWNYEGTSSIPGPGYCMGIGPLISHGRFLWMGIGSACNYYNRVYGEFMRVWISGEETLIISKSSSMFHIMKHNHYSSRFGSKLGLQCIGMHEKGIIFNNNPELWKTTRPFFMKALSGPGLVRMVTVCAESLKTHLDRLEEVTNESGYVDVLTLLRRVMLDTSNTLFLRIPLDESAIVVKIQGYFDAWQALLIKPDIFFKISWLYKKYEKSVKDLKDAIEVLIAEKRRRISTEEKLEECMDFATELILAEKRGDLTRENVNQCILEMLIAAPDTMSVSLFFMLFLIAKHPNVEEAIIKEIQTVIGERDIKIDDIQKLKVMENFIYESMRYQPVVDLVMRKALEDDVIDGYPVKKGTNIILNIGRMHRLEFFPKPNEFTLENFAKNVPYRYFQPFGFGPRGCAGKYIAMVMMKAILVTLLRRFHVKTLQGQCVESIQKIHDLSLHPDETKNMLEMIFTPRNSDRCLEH
Chain of human CYP1A1, CYP1A1 (gene 1543) (P04798 whole entry, looked up): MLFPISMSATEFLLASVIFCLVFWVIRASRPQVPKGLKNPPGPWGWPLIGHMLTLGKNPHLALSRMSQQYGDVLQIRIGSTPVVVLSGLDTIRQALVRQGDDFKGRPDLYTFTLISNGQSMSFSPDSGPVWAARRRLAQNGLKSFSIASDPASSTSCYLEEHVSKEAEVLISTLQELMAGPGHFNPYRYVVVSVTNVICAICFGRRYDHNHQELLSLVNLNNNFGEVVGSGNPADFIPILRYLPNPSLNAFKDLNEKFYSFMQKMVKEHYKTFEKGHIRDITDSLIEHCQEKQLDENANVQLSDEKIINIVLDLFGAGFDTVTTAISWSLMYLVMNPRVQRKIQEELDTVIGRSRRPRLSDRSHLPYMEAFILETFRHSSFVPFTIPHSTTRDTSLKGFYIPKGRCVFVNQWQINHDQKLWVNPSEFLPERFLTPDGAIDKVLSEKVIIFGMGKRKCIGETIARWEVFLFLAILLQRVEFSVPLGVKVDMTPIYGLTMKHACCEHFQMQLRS
Chain of E-selectin (Homo sapiens) (P16581 whole entry, looked up): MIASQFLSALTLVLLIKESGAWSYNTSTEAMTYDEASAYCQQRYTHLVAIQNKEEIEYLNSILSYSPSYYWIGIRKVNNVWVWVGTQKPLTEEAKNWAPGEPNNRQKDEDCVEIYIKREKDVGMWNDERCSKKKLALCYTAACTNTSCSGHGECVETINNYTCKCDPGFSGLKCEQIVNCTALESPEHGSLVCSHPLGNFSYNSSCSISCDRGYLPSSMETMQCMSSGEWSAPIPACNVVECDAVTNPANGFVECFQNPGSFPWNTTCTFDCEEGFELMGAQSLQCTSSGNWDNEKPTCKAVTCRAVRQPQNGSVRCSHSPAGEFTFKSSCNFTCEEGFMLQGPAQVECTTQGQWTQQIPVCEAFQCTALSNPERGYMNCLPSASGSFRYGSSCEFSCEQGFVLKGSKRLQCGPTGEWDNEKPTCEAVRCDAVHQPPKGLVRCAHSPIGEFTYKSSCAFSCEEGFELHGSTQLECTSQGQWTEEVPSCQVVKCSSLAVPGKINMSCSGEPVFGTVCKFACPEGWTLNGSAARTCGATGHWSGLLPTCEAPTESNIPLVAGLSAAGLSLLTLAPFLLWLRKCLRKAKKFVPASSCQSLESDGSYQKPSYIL
Chain of human CYP2A6, CYP2A6 (gene 1548) (P11509 whole entry, looked up): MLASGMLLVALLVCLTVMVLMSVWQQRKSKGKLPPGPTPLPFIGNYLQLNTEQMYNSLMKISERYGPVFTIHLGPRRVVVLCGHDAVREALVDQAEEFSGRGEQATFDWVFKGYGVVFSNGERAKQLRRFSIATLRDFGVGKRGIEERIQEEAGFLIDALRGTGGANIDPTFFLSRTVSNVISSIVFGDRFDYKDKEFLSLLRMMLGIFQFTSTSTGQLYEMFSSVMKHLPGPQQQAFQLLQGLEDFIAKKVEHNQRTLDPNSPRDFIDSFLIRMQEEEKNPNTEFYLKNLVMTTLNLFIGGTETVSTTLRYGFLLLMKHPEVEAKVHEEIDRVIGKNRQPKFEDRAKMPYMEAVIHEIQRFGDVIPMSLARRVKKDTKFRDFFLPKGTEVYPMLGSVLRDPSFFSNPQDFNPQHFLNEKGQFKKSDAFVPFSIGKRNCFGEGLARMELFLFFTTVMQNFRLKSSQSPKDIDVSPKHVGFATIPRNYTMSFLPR

With `CCc1cnc(C2=NC(C)(C(C)C)C(=O)N2)c(C(=O)O)c1` (stereo not given), the result in [1], in test [2], in test [3], in test [4], in test [5] and in test [6] was inactive.

Consider `COP(=O)(OC)SCn1c(=O)oc2cc(Cl)cnc21`, for which the outcome in test [7], in test [2] and in [4] was inactive. The figures for the AC50 in test [1], in test [5] and in test [6] were 20 µM (active), 12.2 µM (active) and 13.4 µM (active), respectively.

Take `COc1cc(OC)nc(Sc2cccc(Cl)c2C(=O)O)n1`: the result in [7], in test [1], in test [2], in test [4], in test [5] and in [6] was inactive.

For `Cc1cc(C2CC2)nc(Nc2ccccc2)n1`, the result in [7], in [2] and in [4] was inactive. The AC50 in test [1] is 34.4 µM (active); in test [5], 34.3 µM (active); in [6] it was 15 µM (active).

For the compound `C#CCC1=C(C)C(OC(=O)C2C(C=C(C)C)C2(C)C)CC1=O` (stereo not given), the AC50 in test [1] is 31.3 µM (active); in test [2], 36.6 µM (active); in test [3], 32.9 µM (active); in [4] it was 26 µM (active); in test [5], 34 µM (active); in test [6] it was 26.9 µM (active).

Turning to `C[N+]1(C)CCCCC1`, the outcome in [7], in [1], in test [2], in test [4], in [5] and in [6] was inactive.

With `CCOC(=O)CC(SP(=O)(OC)OC)C(=O)OCC` (stereo not given), the outcome in test [7], in test [1], in [2], in test [3], in test [4] and in [5] was inactive. Also, the outcome in test [6], in test [8], in test [9] and in [10] was inactive.

Turning to `CC(C)[C@H](C(=O)O[C@H](C#N)c1cccc(Oc2ccccc2)c1)c1ccc(Cl)cc1`, the outcome in test [7], in test [2], in test [4], in test [6] and in [8] was inactive. Further, the half-maximal activity concentration (AC50) was 12.3 µM (active) in test [1] and 12 µM (active) in [5].

For the compound `S=C1NCCN1`, the result in test [7], in test [1], in [2], in test [3], in test [4] and in test [5] was inactive. The result in [6] and in test [8] was inactive. Moreover, the AC50 in [9] is 3.94 µM (active).

Regarding `CN1COCN(Cc2cnc(Cl)s2)C1=N[N+](=O)[O-]`, the outcome in test [7], in test [1], in [2], in test [4], in [5] and in [6] was inactive.

Consider `CSc1nc(NC(C)C)nc(NC(C)C)n1`, for which the AC50 in [7] is 36.5 µM (active); in test [10], 6.84 µM (active). In addition, the outcome in test [1], in test [2], in [3], in [4], in test [5] and in test [6] was inactive. Moreover, in test [8], the compound was called inactive.

For `COP(=O)(OC)C(O)C(Cl)(Cl)Cl` (stereo not given), the outcome in test [7], in test [2], in test [4] and in [6] was inactive. Further, the AC50 in test [1] is 32.5 µM (active); in test [5], 8.98 µM (active).

As to `O=c1ccc(=O)[nH][nH]1`, the result in [7], in test [1], in test [2], in test [4], in test [5] and in test [6] was inactive.

Take `CCCCSP(=O)(SCCCC)SCCCC`: the outcome in [1] and in test [2] was inactive. Moreover, the AC50 in test [3] is 34.8 µM (active); in [4], 25.9 µM (active); in test [5], 36.2 µM (active); in test [6], 22.5 µM (active).

`CN(C)[C@@H]1C(=O)C(C(N)=O)=C(O)[C@@]2(O)C(=O)C3=C(O)c4c(O)cccc4[C@@](C)(O)[C@H]3[C@H](O)[C@@H]12`: the outcome in test [7], in test [1], in test [2], in [3], in [4] and in [5] was inactive. Further, the outcome in test [6] was inactive.

For `C=C(C)[C@H]1Cc2c(ccc3c2O[C@@H]2COc4cc(OC)c(OC)cc4[C@@H]2C3=O)O1`, the half-maximal activity concentration (AC50) in test [7] is 16.7 µM (active); in test [1] it was 4.05 µM (active); in test [2], 27.2 µM (active); in test [4], 1.61 µM (active); in test [5] it was 5.57 µM (active); in [6], 5.52 µM (active). Besides, the call in test [8] and in test [10] was inactive.

The term AC50 denotes the midpoint of the concentration-response curve, whichever way the signal moves.
